Assay outcomes deposited in PubChem BioAssay by The Scripps Research Institute Molecular Screening Center.
TEAD-YAP inh: TEAD-YAP interaction inhibition, primary screen, TEAD-YAP interaction inhibitor project, luminescence, HEK-TIYL cells; TEAD-Gal4/YAP UAS-luciferase luminescence; inhibition, % at 9.12 µM; hit rate 1.4% among 640,000; in the data active means inhibition above about 32%;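 further: 0% = median of test compound wells and 100% = reference inhibitor wells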
MITF primary: MITF inhibitors, primary screen, biochemical, AlphaScreen, human. Microphthalmia-associated transcription factor (Homo sapiens), O75030. AlphaScreen MITF homodimerization, bead proximity signal. inhibition, % at 2.6 µM. hit rate 0.91% among 650,000. AID 1259374, 2018; in the data active means inhibition above about 50%;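 further: 0% = vehicle wells with protein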
Target sequence (O75030 whole entry, looked up): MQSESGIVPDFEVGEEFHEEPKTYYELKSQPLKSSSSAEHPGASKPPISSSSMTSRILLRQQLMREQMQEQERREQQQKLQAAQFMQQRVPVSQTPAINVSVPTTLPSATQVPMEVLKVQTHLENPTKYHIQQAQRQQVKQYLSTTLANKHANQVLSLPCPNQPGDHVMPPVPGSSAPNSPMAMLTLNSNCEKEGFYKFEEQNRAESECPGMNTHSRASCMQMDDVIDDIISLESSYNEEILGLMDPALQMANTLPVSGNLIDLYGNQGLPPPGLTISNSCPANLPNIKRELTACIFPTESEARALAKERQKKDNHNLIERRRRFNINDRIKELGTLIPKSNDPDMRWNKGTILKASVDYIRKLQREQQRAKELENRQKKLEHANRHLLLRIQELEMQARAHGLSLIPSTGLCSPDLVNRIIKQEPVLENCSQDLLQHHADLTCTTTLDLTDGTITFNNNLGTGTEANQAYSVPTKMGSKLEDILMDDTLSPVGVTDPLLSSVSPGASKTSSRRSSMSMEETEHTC
GPR151 ag: activators of human GPR151, primary screen, cell-based, PathHunter beta-arrestin, luminescence | G-protein coupled receptor 151 (Homo sapiens), Q8TDV0 | PathHunter beta-arrestin GPR151 cells | activation, % at 11.2 µM | hit rate 1% among 650,000 | AID 1508602, 2020; in the data active means activation above about 4.9%;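 further: 0% = median of compound wells and 100% = cells with positive control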
FBW7 activator: FBW7 E3 ligase activators, primary screen, biochemical, AlphaScreen, human. F-box/WD repeat-containing protein 7 (Homo sapiens), Q969H0. AlphaScreen FBW7–phospho-cyclin E peptide binding, activator screen. normalized activity (activation), % at 26.1 µM. hit rate 0.13% among 650,000; in the data active means normalized activity above about 1.9%;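 further: purified mutant Fbw7 with reduced substrate affinity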
GPR151 confirm: GPR151 activators, triplicate retest, confirmation, cell-based, PathHunter beta-arrestin, luminescence. activation, % at 11.2 µM. shares compounds with GPR151 ag. 6,700 tested, under 10 active. GPR151 PathHunter beta-arrestin cells, 90 min; % of EA-reagent control over plate median;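 active means mean percent activation across replicates above the confirmation screen cutoff of 4.91%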
GPR119 ag: GPR119 activators in beta-arrestin cells, counter-screen for GPR151 activator project, cell-based, PathHunter beta-arrestin, luminescence, triplicate | shares compounds with GPR151 ag | 90 min; 0 = compound-well median, 100 = enzyme-acceptor control | activation, % at 11.2 µM | hit rate 0.3% among 6,700 | AID 1508611, 2020;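 active means mean percent activation in the counterscreen above 29.09%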;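 further: counterscreen on off-target GPR119 to flag nonselective hits from the GPR151 activator screen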
An asterisk follows results filed as active; . = no result given. An excerpt weighted towards active compounds, which were near 3.5% of everything screened.

SMILES	TEAD-YAP inh	MITF primary	GPR151 ag	FBW7 activator	GPR151 confirm	GPR119 ag
O=C(c1ccsc1)N1CCc2ccc(NC(=O)C3(c4ccccc4)CC3)cc2C1	7	10	5.9*	0	-1	-8
COC(=O)c1ccc(CN2CC(c3nc(C4CC4)no3)C2)cc1	4	32	2	0	.	.
COc1cc([C@@H]2c3cc4c(cc3[C@@H](O[C@@H]3O[C@@H]5CO[C@@H](C)O[C@H]5[C@H](O)[C@H]3O)[C@H]3COC(=O)[C@H]23)OCO4)cc(OC)c1O	-35	0	1	0	.	.
CC(=O)c1ccc(NC(=O)COC(=O)/C(=C/c2cccs2)c2cccs2)cc1	1	0	-2	0	.	.
COc1ccc(-c2nnc3sc(NC(=O)c4ccccc4C)nn23)cc1OC	-2	0	8.8*	0	0	1
Cc1ccc(S(=O)(=O)Nc2ccc3c(c2)OCCOCCOCCOCCOCCO3)cc1	-9	-1	5.2*	0	-1	-8
Cc1ccccc1Cn1nnc(C(=O)NCc2ccccc2Cl)c1N	-6	-4	1	0	.	.
COCCN1CCN(Cc2nc(NCc3ccc(C)o3)c3ccccc3n2)CC1	-10	-5	11*	-1	0	23
Cc1cc(N2CCN(C(=O)c3ccc(Cl)cc3Cl)CC2)c(F)cc1[N+](=O)[O-]	6	2	6.8*	0	1	6
CC(C)CCNC(=O)CC1Nc2c3ccccc3nc(=S)n2C1=O (stereo not drawn)	2	-3	-1	0	.	.
COc1ccc(S(=O)(=O)N(C)Cc2ccccc2)cc1C	-3	4	11*	0	0	-6
Nc1cccc(N2C(=O)c3cccc(N)c3C2=O)c1	6	-2	0	0	.	.
N#CC1=C(N)Oc2c(c(=O)[nH]c3ccccc23)C1c1ccsc1 (stereo not drawn)	-1	-5	0	0	.	.
O=C(NCc1nc(-c2ccccc2)no1)c1cc(Br)ccc1Cl	7	3	5.3*	0	1	1
O=C(NCc1ccc2c(c1)OCO2)C(=O)NC1CCCC1	3	16	-2	1	.	.
CC(C)C(=O)Nc1nnc(SCc2ccc(Cl)cc2)s1	3	3	5.1*	0	0	9
COC(=O)c1ccc(C2C3=C(CC(c4ccc(C)cc4)CC3=O)Nc3ccccc3N2C(C)=O)cc1 (stereo not drawn)	15	17	6.6*	0	0	5
CCOC(=O)c1ccc2c(c1)nc(-c1ccccc1)c1nccn12	-1	-7	1	0	.	.
CCC(C)c1ccc(NC(=O)N2CCOCC2)cc1 (stereo not drawn)	-57	12	5.4*	0	-1	-8
CCCCC[C@H](O)/C=C/[C@H]1C=CC(=O)[C@@H]1CCCCCCC(=O)OCC	.	0	4.9*	.	1	3
CCOC(=O)N1CCN(C(=O)c2ccc(CN3CCC(Cc4ccccc4)CC3)cc2)CC1	4	-8	4.9*	0	1	15
CCC(C(=O)N1CCCC1)c1ccccc1 (stereo not drawn)	2	-12	0	0	.	.
Cc1ccc(-c2cnc(N3CCC4(CC3)OCCO4)nc2)cc1	-49	3	-3	0	.	.
CN(CC(=O)N1CCCCC1)S(=O)(=O)c1ccc2c(c1)c(=O)n(C)c(=O)n2C	-11	-12	1	0	.	.
CCOC(=O)C(C(=O)NCc1ccccc1)C1CCCCC1 (stereo not drawn)	-4	-14	5.9*	0	-1	-1
SMILES	TEAD-YAP inh	MITF primary	GPR151 ag	FBW7 activator	GPR151 confirm	GPR119 ag
Cc1cc(NC(=O)c2cccs2)cc(C)c1OCC(=O)N1CCOCC1	-16	-11	5.2*	0	0	-2
CCN1CCCC1CNC(=O)NC1CC(=O)N(c2ccc(C)c(C)c2)C1 (stereo not drawn)	-13	4	7.0*	-1	0	3
O=C(Nc1cccc(Cl)c1Cl)c1cc2n(n1)C(C(F)(F)F)CC(c1ccc3c(c1)OCO3)N2 (stereo not drawn)	-5	14	-2	0	.	.
COCc1cc(C)nc2sc3c(=O)n(-c4ccc(C(C)=O)cc4)nnc3c12	-3	0	5.5*	0	0	5
COc1cccc2cc(-c3csc(NC(C)=O)n3)c(=O)oc12	-9	-1	2	0	.	.
Nc1cccc(C(=O)N(c2ccccc2)c2cccc3ccccc23)c1	5	14	1	0	.	.
N#Cc1cccc(NC(=O)c2ncc(Cl)c(Cl)c2Cl)c1	6	12	-1	0	.	.
COc1ccc2cc(CCNC(=O)/C=C\c3ccc4c(c3)OCO4)c(=O)[nH]c2c1	8	7	12*	0	0	2
CCCOc1ccc(N2C(=O)C3C(C2=O)C2(C)CC3(C)CC2=O)cc1 (stereo not drawn)	-4	11	7.8*	0	0	-11
CCCCNC(=O)CSc1nnc(NC(C)=O)s1	4	-3	6.4*	0	0	1
Cc1nc2ccc(Br)cc2s1	-6	5	-1	0	.	.
CCn1c(SCC(=O)N/N=C(/C)c2ccc(OC)cc2)nc2ccccc21	13	20	6.8*	0	-1	-4
O=C(NCc1ccccc1)c1nnc(Cc2cccc(Cl)c2)o1	-5	-2	0	0	.	.
COc1ccc2c(c1)CC(c1nc(Nc3cn[nH]c3)c3ccccc3n1)CO2 (stereo not drawn)	-11	7	1	0	.	.
CN(Cc1ccccc1)C(=O)COc1ccc2ccccc2c1	-45	20	0	1	.	.
CCC(=O)N1c2ccccc2-c2nnc(SC)nc2OC1c1cc(Cl)c(OC)c(OC)c1 (stereo not drawn)	-8	-10	0	0	.	.
Cc1cccc(Nc2ncnc3c2cnn3-c2cccc(C)c2)c1	-27	10	0	0	.	.
COc1ccc(C2C(C#N)=C(N)Oc3cc(N)ccc32)cc1Br (stereo not drawn)	-8	4	7.6*	0	-1	-4
O=C(NCC(c1ccco1)S(=O)(=O)c1cccs1)c1ccco1 (stereo not drawn)	-1	21	0	1	.	.
O=C(N/N=C/c1cccnc1)c1ccc(Br)o1	-50	3	-1	0	.	.
COc1cc(NS(=O)(=O)c2ccc(NC(=O)c3ccc(C(C)=O)cc3)cc2)ncn1	-7	13	5.7*	0	0	-13
CCN(CC)c1ccc2cc(/C(C)=N/NC(N)=O)c(=O)oc2c1	-11	11	1	0	.	.
C=CCNC(=O)c1ccccc1NS(=O)(=O)c1c(C)cc(C)cc1C	-9	-6	-1	0	.	.
COC(=O)c1ccc(NC(=O)CSc2nnc(NC(C)=O)s2)cc1	5	-14	6.4*	0	0	0
